Compound in the assay: CN[C@@H]1C[C@H]2O[C@@](C)([C@@H]1OC)n1c3ccccc3c3c4c(c5c6ccccc6n2c5c31)C(=O)NC4 [staurosporine]
In words: log2 fold change of tryptic peptide abundance, ligand vs vehicle (limited proteolysis) (log2 ratio); higher = more trypsin-susceptible (destabilized). As to conditions: ligand concentration: 20 uM; sample: K562 cleared lysate; digestion: 4 min, 22 C (HT-PELSA RT4min, Orbitrap Astral).

Experimental findings from the supplement of paper PMC12819154, “High-throughput peptide-centric local stability assay extends protein–ligand identification to membrane proteins, tissues and bacteria” (Nature Structural & Molecular Biology, 2025) are described below.

UniProt P10398, sequence (P10398 whole entry): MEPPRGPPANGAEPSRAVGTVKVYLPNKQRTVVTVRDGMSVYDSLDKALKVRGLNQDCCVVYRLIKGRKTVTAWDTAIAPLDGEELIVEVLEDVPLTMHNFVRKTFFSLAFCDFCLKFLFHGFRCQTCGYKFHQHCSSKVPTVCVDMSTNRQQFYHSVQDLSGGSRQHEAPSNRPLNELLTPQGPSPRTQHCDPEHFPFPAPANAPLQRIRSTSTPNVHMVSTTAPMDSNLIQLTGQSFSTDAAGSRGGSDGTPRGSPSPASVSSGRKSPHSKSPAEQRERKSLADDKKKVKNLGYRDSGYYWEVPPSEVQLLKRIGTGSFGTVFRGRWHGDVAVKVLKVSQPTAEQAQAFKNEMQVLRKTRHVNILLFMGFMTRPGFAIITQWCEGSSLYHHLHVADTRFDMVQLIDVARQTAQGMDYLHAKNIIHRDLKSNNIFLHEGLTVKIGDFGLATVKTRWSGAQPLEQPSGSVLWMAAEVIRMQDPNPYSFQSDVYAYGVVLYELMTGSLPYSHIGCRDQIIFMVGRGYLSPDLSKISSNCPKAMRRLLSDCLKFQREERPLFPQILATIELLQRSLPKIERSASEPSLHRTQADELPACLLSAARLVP
UniProt Q96EV8, sequence (Q96EV8 whole entry): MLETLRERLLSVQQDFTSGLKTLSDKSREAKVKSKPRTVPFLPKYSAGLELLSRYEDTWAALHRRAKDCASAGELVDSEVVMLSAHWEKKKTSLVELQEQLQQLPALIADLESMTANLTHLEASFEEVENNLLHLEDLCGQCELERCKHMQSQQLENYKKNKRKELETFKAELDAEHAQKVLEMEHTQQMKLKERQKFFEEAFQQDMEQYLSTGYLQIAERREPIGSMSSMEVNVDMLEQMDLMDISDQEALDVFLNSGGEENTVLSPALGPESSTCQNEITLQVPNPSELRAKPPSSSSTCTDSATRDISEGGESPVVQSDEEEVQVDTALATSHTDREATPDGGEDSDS
UniProt P45983, sequence (P45983 whole entry): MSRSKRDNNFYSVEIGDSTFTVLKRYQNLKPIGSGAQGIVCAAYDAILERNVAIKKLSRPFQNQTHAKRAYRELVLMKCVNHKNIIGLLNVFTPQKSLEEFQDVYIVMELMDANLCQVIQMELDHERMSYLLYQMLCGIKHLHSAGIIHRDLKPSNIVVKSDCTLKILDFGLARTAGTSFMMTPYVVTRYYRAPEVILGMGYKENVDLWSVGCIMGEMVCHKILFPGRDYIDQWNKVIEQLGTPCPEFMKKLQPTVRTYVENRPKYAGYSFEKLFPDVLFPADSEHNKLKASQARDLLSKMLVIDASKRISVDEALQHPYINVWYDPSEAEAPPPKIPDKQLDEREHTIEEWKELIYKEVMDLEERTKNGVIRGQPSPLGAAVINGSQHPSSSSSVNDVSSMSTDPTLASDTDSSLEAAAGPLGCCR
UniProt Q9H9C1, sequence (Q9H9C1 whole entry): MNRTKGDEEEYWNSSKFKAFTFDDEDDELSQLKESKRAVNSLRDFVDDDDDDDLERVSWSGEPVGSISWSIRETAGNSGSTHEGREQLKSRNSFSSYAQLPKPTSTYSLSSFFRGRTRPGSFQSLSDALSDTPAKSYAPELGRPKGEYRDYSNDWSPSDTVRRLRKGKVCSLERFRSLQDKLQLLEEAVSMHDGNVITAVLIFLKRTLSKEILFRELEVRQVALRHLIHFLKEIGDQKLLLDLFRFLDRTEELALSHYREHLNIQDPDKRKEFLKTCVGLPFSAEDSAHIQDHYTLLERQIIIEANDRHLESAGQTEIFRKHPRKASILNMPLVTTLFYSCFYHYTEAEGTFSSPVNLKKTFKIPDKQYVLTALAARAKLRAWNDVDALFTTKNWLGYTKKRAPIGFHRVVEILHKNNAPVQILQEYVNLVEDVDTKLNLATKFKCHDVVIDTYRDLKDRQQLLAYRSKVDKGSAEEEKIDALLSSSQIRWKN
UniProt Q14232, sequence (Q14232 whole entry): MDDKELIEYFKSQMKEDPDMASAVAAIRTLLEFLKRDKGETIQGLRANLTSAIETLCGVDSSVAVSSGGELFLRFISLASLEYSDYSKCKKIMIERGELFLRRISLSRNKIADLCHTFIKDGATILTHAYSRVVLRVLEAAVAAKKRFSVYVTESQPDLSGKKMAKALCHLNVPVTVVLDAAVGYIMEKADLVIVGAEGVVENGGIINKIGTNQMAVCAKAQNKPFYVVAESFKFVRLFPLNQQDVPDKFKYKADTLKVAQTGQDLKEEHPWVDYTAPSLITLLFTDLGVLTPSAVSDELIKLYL
UniProt P48739, sequence (P48739 whole entry): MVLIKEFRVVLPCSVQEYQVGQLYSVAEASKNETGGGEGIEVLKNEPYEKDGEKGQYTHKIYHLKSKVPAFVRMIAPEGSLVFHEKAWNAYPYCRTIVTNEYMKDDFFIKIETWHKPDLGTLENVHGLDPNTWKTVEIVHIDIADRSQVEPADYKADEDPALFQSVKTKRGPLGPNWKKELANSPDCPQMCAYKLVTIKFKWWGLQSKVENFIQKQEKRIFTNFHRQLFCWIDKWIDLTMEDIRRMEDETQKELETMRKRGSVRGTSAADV
UniProt Q70IA6, sequence (Q70IA6 whole entry): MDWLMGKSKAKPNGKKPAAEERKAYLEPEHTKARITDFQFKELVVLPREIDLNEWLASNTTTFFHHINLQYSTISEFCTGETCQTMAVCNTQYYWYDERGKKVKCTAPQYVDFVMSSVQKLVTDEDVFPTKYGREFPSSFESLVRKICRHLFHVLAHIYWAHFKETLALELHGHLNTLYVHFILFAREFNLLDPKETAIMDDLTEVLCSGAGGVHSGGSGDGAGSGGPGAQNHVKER
UniProt P11274, sequence (P11274 whole entry): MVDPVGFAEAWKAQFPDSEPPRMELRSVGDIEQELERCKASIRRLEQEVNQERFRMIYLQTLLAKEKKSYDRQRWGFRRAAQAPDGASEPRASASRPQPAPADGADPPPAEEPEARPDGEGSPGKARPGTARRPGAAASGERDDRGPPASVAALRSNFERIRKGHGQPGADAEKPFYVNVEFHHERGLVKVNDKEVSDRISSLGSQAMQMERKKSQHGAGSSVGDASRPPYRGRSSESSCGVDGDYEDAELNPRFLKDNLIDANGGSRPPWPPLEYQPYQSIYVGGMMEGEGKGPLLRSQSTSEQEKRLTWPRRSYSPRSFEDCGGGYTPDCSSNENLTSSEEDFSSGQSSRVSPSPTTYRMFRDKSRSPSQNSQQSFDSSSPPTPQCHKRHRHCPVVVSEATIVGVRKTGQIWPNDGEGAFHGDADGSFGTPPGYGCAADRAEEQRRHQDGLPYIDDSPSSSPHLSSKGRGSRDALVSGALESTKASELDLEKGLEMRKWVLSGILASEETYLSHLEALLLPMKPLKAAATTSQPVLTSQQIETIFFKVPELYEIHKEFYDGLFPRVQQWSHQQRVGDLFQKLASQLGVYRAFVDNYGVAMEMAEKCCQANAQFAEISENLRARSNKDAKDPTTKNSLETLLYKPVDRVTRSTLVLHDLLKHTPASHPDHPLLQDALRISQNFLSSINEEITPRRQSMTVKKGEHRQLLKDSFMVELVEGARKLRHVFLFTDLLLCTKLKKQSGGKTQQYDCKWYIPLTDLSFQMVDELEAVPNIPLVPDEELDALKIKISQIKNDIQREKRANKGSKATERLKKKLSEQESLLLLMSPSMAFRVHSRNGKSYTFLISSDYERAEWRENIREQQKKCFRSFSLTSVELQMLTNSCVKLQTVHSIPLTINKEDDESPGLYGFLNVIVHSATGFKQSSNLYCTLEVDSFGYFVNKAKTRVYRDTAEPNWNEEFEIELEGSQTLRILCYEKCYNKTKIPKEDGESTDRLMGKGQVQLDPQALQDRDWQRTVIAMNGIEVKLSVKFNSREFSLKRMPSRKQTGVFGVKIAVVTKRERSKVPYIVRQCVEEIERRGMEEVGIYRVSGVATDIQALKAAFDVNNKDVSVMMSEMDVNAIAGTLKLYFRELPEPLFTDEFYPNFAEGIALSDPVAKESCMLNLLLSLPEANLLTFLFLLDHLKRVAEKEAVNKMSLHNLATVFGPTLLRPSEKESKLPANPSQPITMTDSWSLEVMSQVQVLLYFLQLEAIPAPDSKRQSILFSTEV
UniProt Q8TBX8, sequence (Q8TBX8 whole entry): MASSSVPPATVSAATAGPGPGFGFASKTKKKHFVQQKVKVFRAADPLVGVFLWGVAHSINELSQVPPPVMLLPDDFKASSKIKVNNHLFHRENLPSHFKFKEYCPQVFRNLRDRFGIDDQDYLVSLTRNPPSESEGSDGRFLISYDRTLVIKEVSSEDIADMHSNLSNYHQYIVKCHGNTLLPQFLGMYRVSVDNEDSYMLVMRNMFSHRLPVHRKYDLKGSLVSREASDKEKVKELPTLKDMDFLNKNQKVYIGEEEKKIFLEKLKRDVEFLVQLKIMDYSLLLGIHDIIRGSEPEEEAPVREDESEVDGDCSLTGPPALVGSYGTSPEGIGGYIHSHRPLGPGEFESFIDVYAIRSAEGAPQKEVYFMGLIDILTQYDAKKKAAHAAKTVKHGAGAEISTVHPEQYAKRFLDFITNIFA
UniProt Q9NVS9, sequence (Q9NVS9 whole entry): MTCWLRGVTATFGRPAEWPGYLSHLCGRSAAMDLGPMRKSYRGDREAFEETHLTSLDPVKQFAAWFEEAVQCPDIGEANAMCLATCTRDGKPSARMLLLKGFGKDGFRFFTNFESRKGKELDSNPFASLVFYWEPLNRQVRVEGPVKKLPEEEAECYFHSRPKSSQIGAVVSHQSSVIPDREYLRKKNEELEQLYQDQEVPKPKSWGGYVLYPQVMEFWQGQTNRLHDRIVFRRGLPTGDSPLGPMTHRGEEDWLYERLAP
UniProt P37802, sequence (P37802 whole entry): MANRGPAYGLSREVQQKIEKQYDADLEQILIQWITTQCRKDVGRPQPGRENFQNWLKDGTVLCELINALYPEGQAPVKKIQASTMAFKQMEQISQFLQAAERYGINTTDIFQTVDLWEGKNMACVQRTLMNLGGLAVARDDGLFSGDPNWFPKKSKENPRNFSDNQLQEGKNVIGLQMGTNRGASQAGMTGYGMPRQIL

For the target “RAF1 (peptide sequence: IGDFGLATVK, peptide start residue: 445) (UniProt P04049)”, the log2 fold change was found to be 0.416. Then “CAMKK2 (peptide sequence: FYFQDLIK, peptide start residue: 291) (UniProt Q96RR4)”, with -2.2. For “PNPO (peptide sequence: SSQIGAVVSHQSSVIPDR, peptide start residue: 164) (UniProt Q9NVS9)”, the log2 fold change amounted to 1.66. Then “RPS17 (peptide sequence: NKIAGYVTHLMK, peptide start residue: 48) (UniProt P08708)”, with 0.59. On to “SGK3 (peptide sequence: FYAAEIASALGYLHSIK, peptide start residue: 265) (UniProt Q96BR1)”, for which the log2 fold change is -1.54.

Regarding “TAGLN2 (peptide sequence: TLMNLGGLAVAR, peptide start residue: 128) (UniProt P37802)”, the log2 fold change stood at 0.271.

With “PRKACB (peptide sequence: QIEHTLNEK, peptide start residue: 85) (UniProt P22694)”, the log2 fold change was determined as 1.81.

As for “DTNBP1 (peptide sequence: YEDTWAALHRR, peptide start residue: 55) (UniProt Q96EV8)”, the log2 fold change is -0.512. The value for “MOB2 (peptide sequence: ITDFQFK, peptide start residue: 35) (UniProt Q70IA6)” was 0.834; that for “BCR (peptide sequence: RAAQAPDGASEPR, peptide start residue: 79) (UniProt P11274)” was 0.577; that for “CDK5 (peptide sequence: DLKPQNLLINR, peptide start residue: 126) (UniProt Q00535)” was -3.41.

In the case of “UniProt Q8TBX8 (peptide sequence: HGAGAEISTVHPEQYAK, peptide start residue: 394)”, the log2 fold change is -1.92. The value for “UniProt P45983 (peptide sequence: MLVIDASK, peptide start residue: 301)” was -1.77; that for “RBM34 (peptide sequence: NGAQIADGFR, peptide start residue: 263) (UniProt P42696)” was 0.437; that for “UniProt Q15418 (peptide sequence: DILADVNHPFVVK, peptide start residue: 114)” was -1.43. As to “PRKAR2A (peptide sequence: GQYFGELALVTNKPR, peptide start residue: 333) (UniProt P13861)”, the log2 fold change worked out at 0.659. Then “LAMA5 (peptide sequence: TFQLDTAVDRPCAR, peptide start residue: 2918) (UniProt O15230)”, with 1.14; and “CHD4 (peptide sequence: SDSEGSDYTPGK, peptide start residue: 103) (UniProt Q14839)”, with 1.11; and “IRAK4 (peptide sequence: MGEGGFGVVYK, peptide start residue: 192) (UniProt Q9NWZ3)”, with -2.25. The value for “SRRM1 (peptide sequence: KETESEAEDNLDDLEK, peptide start residue: 870) (UniProt Q8IYB3)” was 1.54.

For the target “FER (peptide sequence: NCLVGENNVLK, peptide start residue: 689) (UniProt P16591)”, the log2 fold change is -0.84. Then “UniProt Q99759 (peptide sequence: SPSAPINWR, peptide start residue: 355)”, with -2.28. The value for “PITPNB (peptide sequence: GTSAADV, peptide start residue: 265) (UniProt P48739)” was 0.354; that for “UniProt Q9H9C1 (peptide sequence: LLLDLFR, peptide start residue: 239)” was -1.26; that for “ARAF (peptide sequence: IGTGSFGTVFR, peptide start residue: 316) (UniProt P10398)” was 0.439.

Regarding “EIF2B1 (peptide sequence: VAQTGQDLK, peptide start residue: 259) (UniProt Q14232)”, the log2 fold change was found to be 0.366. In the case of “TAOK2 (peptide sequence: ERPPTVIMDLIQR, peptide start residue: 284) (UniProt Q9UL54)”, the log2 fold change was -2.3. The value for “XRCC6 (peptide sequence: LGSLVDEFK, peptide start residue: 518) (UniProt P12956)” was -0.499; that for “TIMM44 (peptide sequence: ALSQGVESVKK, peptide start residue: 178) (UniProt O43615)” was 0.555.
